Structures can show the parent of a compound that is named as a salt. ± gives the standard deviation of the averaged measurements.
Assays:
Test in all cases: growth (OD600 after 10 h); higher = more growth (less inhibition)
[1] = test system: E. coli TESEC Alr+ wild-type control; conditions: compound 0.1 mM; raw OD600 reference: median of DMSO wells 0.241, cell-free background 0.041
Protocol: (§1)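 TESEC Mtb Alr E. coli, or the Alr+ wild-type control, in 384-well plates with Prestwick library compounds at 0.1 mM and 1% DMSO, across arabinose induction levels of 1E3 to 1E7 nM. Growth is read as OD600 after 10 h at 37 °C in triplicate biological replicates.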

[2] = test system: E. coli TESEC Mtb Alr; conditions: compound 0.1 mM
Protocol: as §1

[3] = test system: E. coli TESEC Mtb Asd; conditions: compound 0.1 mM
Protocol: (§2)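 TESEC E. coli strains in which the native enzyme is deleted and replaced by arabinose-inducible Mtb Asd, DapB, CysH or TrpD, each grown in its selective medium. Strains were screened against the Prestwick library at 0.1 mM and 1% DMSO in 384-well format at low and high arabinose induction. Growth is read as OD600 after 10 h in triplicate.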

[4] = test system: E. coli TESEC Mtb DapB; conditions: compound 0.1 mM
Protocol: as §2

[5] = test system: E. coli TESEC Alr+ wild-type control; conditions: compound 0.1 mM; raw OD600 reference: median of DMSO wells 0.49, cell-free background 0.052
Protocol: (§3)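 TESEC Mtb Alr E. coli (ΔaraC ΔtolC ΔentC Δalr ΔdadX, arabinose-inducible Mtb Alr) or the Alr+ wild-type control strain, grown in defined M9-fructose medium without D-alanine in 96-well plates with Prestwick library compounds at 0.1 mM and 1% DMSO. Low Alr induction is 0.1 µM arabinose and high induction is 10 mM arabinose.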

[6] = test system: E. coli TESEC Mtb Alr; conditions: compound 0.1 mM; remark: listed apart in the source
Protocol: as §3

[7] = arabinose 1000 nM, raw OD600 reference: median of DMSO wells 0.294, cell-free background 0.041
[8] = arabinose 10000 nM, raw OD600 reference: median of DMSO wells 0.264, cell-free background 0.041
[9] = arabinose 100000 nM, raw OD600 reference: median of DMSO wells 0.201, cell-free background 0.041
[10] = arabinose 1000000 nM, raw OD600 reference: median of DMSO wells 0.193, cell-free background 0.041
[11] = arabinose 10000000 nM, raw OD600 reference: median of DMSO wells 0.146, cell-free background 0.041
[12] = arabinose induction (level): High, raw OD600 reference: median of DMSO wells 0.331, cell-free background 0.041
[13] = arabinose induction (level): Low, raw OD600 reference: median of DMSO wells 0.417, cell-free background 0.041
[14] = arabinose induction (level): High, raw OD600 reference: median of DMSO wells […], cell-free background 0.041
[15] = arabinose induction (level): Low, raw OD600 reference: median of DMSO wells 0.227, cell-free background 0.041
[16] = arabinose 100 nM, raw OD600 reference: median of DMSO wells 0.413, cell-free background 0.052
[17] = arabinose 10000000 nM, raw OD600 reference: median of DMSO wells […], cell-free background 0.052

Row | Compound | growth [1] | growth [2, 7] | growth [2, 8] | growth [2, 9] | growth [2, 10] | growth [2, 11] | growth [3, 12] | growth [3, 13] | growth [4, 14] | growth [4, 15] | growth [5] | growth [6, 16] | growth [6, 17]
1 | Cc1cccc(Nc2ccccc2C(=O)O)c1C [Mefenamic acid] | 0.134 ± 0.0041 | 0.135 ± 0.0024 | 0.04523 ± 0.00015 | 0.141 ± 0.002 | 0.103 ± 0.0072 | 0.132 ± 0.0029 | 0.232 ± 0.03 | 0.26 ± 0.047 | 0.203 ± 0.027 | 0.208 ± 0.028 | 0.158 ± 0.011 | 0.169 ± 0.094 | 0.149 ± 0.011
2 | Cc1ccccc1N1C(=O)c2cc(S(N)(=O)=O)c(Cl)cc2NC1C (stereo not drawn) [Metolazone] | 0.214 ± 0.0042 | 0.226 ± 0.031 | 0.258 ± 0.0029 | 0.214 ± 0.0094 | 0.136 ± 0.004 | 0.1376 ± 0.00093 | 0.386 ± 0.049 | 0.422 ± 0.091 | 0.199 ± 0.038 | 0.254 ± 0.087 | 0.481 ± 0.062 | 0.4 ± 0.018 | 0.292 ± 0.011
3 | CC/C(=C(/CC)c1ccc(O)cc1)c1ccc(O)cc1 [Diethylstilbestrol] | 0.0422 ± 0.0023 | 0.04 ± 0.0015 | 0.0413 ± 0.0044 | 0.0436 ± 0.0041 | 0.0394 ± 0.00096 | 0.0457 ± 0.0042 | 0.169 ± 0.011 | 0.0743 ± 0.016 | 0.171 ± 0.013 | 0.198 ± 0.012 | 0.0495 ± 0.0011 | 0.0551 ± 0.0059 | 0.0557 ± 0.0043
4 | Cc1onc(-c2ccccc2Cl)c1C(=O)N[C@@H]1C(=O)N2[C@@H]1SC(C)(C)[C@@H]2C(=O)O [Cloxacillin sodium salt] | 0.2567 ± 0.0017 | 0.288 ± 0.018 | 0.267 ± 0.005 | 0.217 ± 0.025 | 0.183 ± 0.0023 | 0.144 ± 0.0071 | 0.32 ± 0.051 | 0.41 ± 0.046 | 0.162 ± 0.01 | 0.208 ± 0.015 | 0.514 ± 0.11 | 0.417 ± 0.0066 | 0.344 ± 0.014
5 | COc1ccccc1N1CCN(CCCNc2cc(=O)n(C)c(=O)n2C)CC1 [Urapidil hydrochloride] | 0.224 ± 0.0078 | 0.274 ± 0.021 | 0.259 ± 0.0036 | 0.173 ± 0.017 | 0.17 ± 0.004 | 0.137 ± 0.0051 | 0.28 ± 0.038 | 0.455 ± 0.065 | 0.183 ± 0.017 | 0.201 ± 0.015 | 0.713 ± 0.029 | 0.409 ± 0.017 | 0.326 ± 0.011
6 | CC(Cc1cccc(C(F)(F)F)c1)NCCOC(=O)c1ccccc1 (stereo not drawn) [Benfluorex] | 0.174 ± 0.0053 | 0.15 ± 0.094 | 0.163 ± 0.0039 | 0.209 ± 0.0022 | 0.0479 ± 0.0001 | 0.0634 ± 0.0014 | 0.163 ± 0.014 | 0.153 ± 0.0072 | 0.149 ± 0.0064 | 0.1621 ± 0.00032 | 0.405 ± 0.013 | 0.411 ± 0.01 | 0.0607 ± 0.0052
7 | COC(=O)CCc1ccc(OCC(O)CNC(C)C)cc1 (stereo not drawn) [Esmolol hydrochloride] | 0.234 ± 0.014 | 0.295 ± 0.018 | 0.2542 ± 0.00042 | 0.218 ± 0.0079 | 0.195 ± 0.0068 | 0.129 ± 0.0016 | 0.242 ± 0.013 | 0.432 ± 0.022 | 0.195 ± 0.0058 | 0.227 ± 0.019 | 0.431 ± 0.019 | 0.405 ± 0.015 | 0.388 ± 0.021
8 | CC(=O)N(CC(O)CN(C(C)=O)c1c(I)c(C(=O)NCC(O)CO)c(I)c(C(=O)NCC(O)CO)c1I)c1c(I)c(C(=O)NCC(O)CO)c(I)c(C(=O)NCC(O)CO)c1I (stereo not drawn) [Iodixanol] | 0.235 ± 0.0081 | 0.303 ± 0.015 | 0.26 ± 0.0054 | 0.182 ± 0.022 | 0.177 ± 0.0052 | 0.1415 ± 0.00091 | 0.358 ± 0.082 | 0.421 ± 0.015 | 0.206 ± 0.0036 | 0.215 ± 0.043 | 0.537 ± 0.093 | 0.406 ± 0.013 | 0.334 ± 0.0038
9 | CCN1CCN(C(=O)N[C@@H](C(=O)N[C@@H]2C(=O)N3[C@@H]2SC(C)(C)[C@@H]3C(=O)O)c2ccccc2)C(=O)C1=O [Piperacillin sodium salt] | 0.237 ± 0.0061 | 0.295 ± 0.014 | 0.268 ± 0.0055 | 0.204 ± 0.0097 | 0.201 ± 0.0086 | 0.133 ± 0.0047 | 0.328 ± 0.021 | 0.4754 ± 0.0046 | 0.204 ± 0.01 | 0.207 ± 0.025 | 0.508 ± 0.061 | 0.405 ± 0.013 | 0.354 ± 0.011
10 | CCC[C@H](N[C@@H](C)C(=O)N1[C@H](C(=O)O)C[C@@H]2CCCC[C@@H]21)C(=O)OCC [Perindopril] | 0.252 ± 0.01 | 0.309 ± 0.0092 | 0.286 ± 0.0037 | 0.208 ± 0.016 | 0.198 ± 0.024 | 0.149 ± 0.0041 | 0.225 ± 0.016 | 0.392 ± 0.033 | 0.198 ± 0.01 | 0.239 ± 0.041 | 0.555 ± 0.1 | 0.431 ± 0.0091 | 0.325 ± 0.0072
11 | CCCCCCCN(CC)CCCC(O)c1ccc(NS(C)(=O)=O)cc1 (stereo not drawn) [Ibutilide fumarate] | 0.219 ± 0.041 | 0.298 ± 0.013 | 0.268 ± 0.01 | 0.183 ± 0.02 | 0.158 ± 0.0044 | 0.137 ± 0.001 | 0.271 ± 0.022 | 0.44 ± 0.022 | 0.197 ± 0.027 | 0.243 ± 0.019 | 0.55 ± 0.095 | 0.408 ± 0.0059 | 0.313 ± 0.016
12 | CC(C)(S)C(N)C(=O)O (racemic) [D,L-Penicillamine] | 0.251 ± 0.0054 | 0.307 ± 0.016 | 0.2563 ± 0.0018 | 0.187 ± 0.021 | 0.187 ± 0.0061 | 0.146 ± 0.0078 | 0.307 ± 0.03 | 0.413 ± 0.018 | 0.18 ± 0.023 | 0.205 ± 0.024 | 0.437 ± 0.0091 | 0.403 ± 0.0076 | 0.35 ± 0.014
13 | CC(C)[C@H](N)C(=O)OCCOCn1cnc2c(=O)nc(N)[nH]c21 [Valacyclovir hydrochloride] | 0.243 ± 0.0038 | 0.302 ± 0.0067 | 0.2661 ± 0.0012 | 0.22 ± 0.039 | 0.195 ± 0.0058 | 0.144 ± 0.0025 | 0.258 ± 0.006 | 0.365 ± 0.054 | 0.179 ± 0.011 | 0.186 ± 0.021 | 0.533 ± 0.17 | 0.408 ± 0.0084 | 0.369 ± 0.0047
14 | CCCCc1nc(Cl)c(CO)n1Cc1ccc(-c2ccccc2-c2nnn[nH]2)cc1 [Losartan] | 0.204 ± 0.0085 | 0.281 ± 0.015 | 0.258 ± 0.0039 | 0.209 ± 0.026 | 0.161 ± 0.0058 | 0.1297 ± 0.0011 | 0.23 ± 0.017 | 0.409 ± 0.0075 | 0.195 ± 0.015 | 0.228 ± 0.018 | 0.495 ± 0.071 | 0.4187 ± 0.0032 | 0.279 ± 0.0092
15 | CNC(=C[N+](=O)[O-])NCCSCc1ccc(CN(C)C)o1 [Ranitidine hydrochloride] | 0.235 ± 0.0096 | 0.283 ± 0.015 | 0.252 ± 0.0043 | 0.203 ± 0.0086 | 0.179 ± 0.0036 | 0.1447 ± 0.0011 | 0.323 ± 0.037 | 0.455 ± 0.058 | 0.191 ± 0.011 | 0.234 ± 0.032 | 0.485 ± 0.064 | 0.408 ± 0.0097 | 0.338 ± 0.0081
16 | CSc1ccc2c(c1)C(N1CCN(C)CC1)Cc1ccccc1S2 (stereo not drawn) [Methiothepin maleate] | 0.0405 ± 0.00044 | 0.0412 ± 0.0021 | 0.0394 ± 0.00042 | 0.04073 ± 0.00025 | 0.03917 ± 5.8e-05 | 0.0411 ± 0.0013 | 0.0562 ± 0.0036 | 0.0503 ± 0.0057 | 0.0514 ± 0.00083 | 0.0485 ± 0.00094 | 0.04833 ± 0.00021 | 0.293 ± 0.21 | 0.0516 ± 0.00053
